“And” between values parts separate entries of the source, which are not always exact repeats. Identical values can stand only once. Where a structure was tested more than once in an assay, its records may differ in their call. The source made the active and inactive calls. Unless noted, no stated cut-off is given here; in the data, active means inhibition above about 80%; inactive means the rest. Where a SMILES comes first, the peptide text is derived from it. The star is where a group is joined. Cbz = O=C(OCc1ccccc1)*
Columns and labels:
[1] = kinase inhibitors against Plasmodium liver-stage infection, cell-based, known kinase inhibitor set, luminescence, hepatoma host viability (AID 624392; call rule not given here;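 further: infected cells incubated roughly two days before readout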); settings: Plasmodium liver stage in hepatoma cells, luciferase luminescence, concentration not given here; liver cell % of control: measured here: host liver cell viability; parasite % of control: stronger effect = lower value
[2] = LFS_MB_1R medulloblastoma cell growth inhibition, synergistic combos for chromothripsis tumors, cisplatin or BGB combos (AID 1671452); settings: LFS_MB_1R medulloblastoma cells, stronger effect = higher value;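 further: cells exposed for 96 hours before readout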
[3] = CRL2098 osteosarcoma cell growth inhibition, synergistic combos for chromothripsis tumors, BGB or cisplatin IC20 combos (AID 1671454); settings: CRL2098 osteosarcoma cells, drug combinations, stronger effect = higher value;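 further: cells exposed for 96 h before readout; 0% = vehicle DMSO and 100% = killing by high DMSO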
[4] = HD-MB03 medulloblastoma cell growth inhibition, synergistic combos for chromothripsis tumors, BGB or cisplatin IC20 combos (AID 1671455; in the data active means inhibition above about 83%;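 further: 0% = vehicle DMSO and 100% = high DMSO as cytotoxic control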); settings: HD-MB03 medulloblastoma cells, stronger effect = higher value
[5] = UWB1.289 ovarian carcinoma cell growth inhibition, synergistic combos for chromothripsis tumors, BGB or cisplatin combos (AID 1671456); settings: UWB1.289 ovarian carcinoma cells, stronger effect = higher value;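 further: cells exposed to compound for four days; 0% = vehicle DMSO and 100% = killing by high DMSO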
[6] = LFS_MB_2R medulloblastoma cell growth inhibition, synergistic combos for chromothripsis tumors, cisplatin combos (AID 1671457); settings: LFS_MB_2R medulloblastoma cells, stronger effect = higher value;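 further: cells exposed to compound for four days before readout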
[7] = UWB1.289_BRCA1 ovarian cancer growth, cell-based, BGB or cisplatin combinations (AID 1671459); settings: UWB1.289 BRCA1 ovarian carcinoma, drug combinations, stronger effect = higher value
[8] = human astrocyte viability loss, single and combined drugs, cytotoxicity control for chromothriptic childhood tumor combination screen, cell-based, BGB or cisplatin IC20 combos (AID 1671460); settings: Human astrocytes, drug combinations, stronger effect = higher value;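 further: cells exposed to compounds for 96 hours before viability readout; 0% = vehicle and 100% = killing control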
[9] = growth inhibition of CRL1545 osteosarcoma cells, cell-based, cisplatin and BGB IC20 combos (AID 1671464); settings: stronger effect = higher value;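 further: cells exposed to compound for 96 hours before readout; 0% = vehicle DMSO and 100% = high DMSO killing control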
[10] = liver-stage malaria parasite growth inhibition, primary screen, cell-based, HepG2, luciferase luminescence, HepG2 viability (AID 624349; in the data active means parasite load remaining mostly below about 12%, no sharp cut-off; inactive means mostly above about 10%;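 further: 100% = mean of DMSO negative control wells on the same plate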); settings: P. berghei liver stage in HepG2, luciferase luminescence, concentration not given here; parasite load remaining: stronger effect = lower value; viability: measured here: HepG2 viability without parasites
[11] = inhibitors of Cryptococcus chitosan production, flow cytometry, Cibacron Brilliant Red staining (AID 1347148; call rule not given here;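 further: compound exposure lasted three days at 37 degrees C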); settings: Cryptococcus neoformans chitosan, stronger effect = lower value; at 10 µM unless noted
[12] = measured here: combination with BGB IC40, at 0.05 µM
[13] = measured here: combination with cisplatin, at 0.5 µM
[14] = measured here: combination with cisplatin, at 5 µM
[15] = measured here: combination with BGB at IC20, at 0.5 µM
[16] = measured here: combination with cisplatin at IC20, at 0.5 µM
[17] = measured here: combo with BGB at IC20, at 0.5 µM
[18] = measured here: combo with cisplatin at IC20, at 0.5 µM
[19] = measured here: inhibition with BGB combination, at 0.05 µM
[20] = measured here: inhibition with cisplatin combination, at 0.05 µM
[21] = BGB combination, concentration series, at 5 µM
[22] = cisplatin combination, concentration series, at 5 µM
[23] = measured here: combo with BGB IC20, at 0.5 µM
[24] = measured here: combo with cisplatin IC20, at 0.5 µM
[25] = measured here: with BGB IC20 combination, at 0.5 µM
[26] = measured here: with cisplatin IC20 combination, at 0.5 µM

## Cc1cn(-c2cc(NC(=O)c3ccc(C)c(Nc4nccc(-c5cccnc5)n4)c3)cc(C(F)(F)F)c2)cn1
[1]
  liver cell % of control: 96.6% and 104% and 98.4%
  parasite % of control: 40.6% (inactive) and 49.1% (inactive) and 89.8% (inactive)

## C[C@@H]1CN(CC(=O)Nc2ccc3c(c2)Cc2cccc(-c4cc(=O)cc(N5CCOCC5)o4)c2S3)C[C@H](C)O1
[2]; at 0.5 µM
  inhibition: -8.44% (inactive) and -21% (inactive)
[2]; [12]
  inhibition: 3.35% and -5.52%
[2]; [13]
  inhibition: -14.6% and -41.1%
[2]; [14]
  inhibition: -56% and -92.8%
[3]; at 0.5 µM
  inhibition: -44.4% (inactive) and -42.5% (inactive)
[3]; [15]
  inhibition: -21.5% and -30.1%
[3]; [16]
  inhibition: -75.7% and -79.9%
[4]; at 0.5 µM
  inhibition: -12% (inactive) and -9.56% (inactive)
[4]; [17]
  inhibition: -14.5% and -20%
[4]; [18]
  inhibition: -16.9% and 0.275%
[5]; at 0.5 µM
  inhibition: -15.2% (inactive) and 1.44% (inactive)
[5]; [19]
  inhibition: -5.12% and -6.06%
[5]; [20]
  inhibition: -21.5% and 20.1%
[6]; at 0.5 µM
  inhibition: -9.09% (inactive) and -22.8% (inactive)
[6]; [13]
  inhibition: -17.7% and -28.5%
[6]; [14]
  inhibition: 7.16% and -9%
[7]; [21]
  inhibition: -11.5% and 19.3%
[7]; at 0.5 µM
  inhibition: -16.3% (inactive) and -2.61% (inactive)
[7]; [22]
  inhibition: -2.71% and 10.4%
[8]; at 0.5 µM
  inhibition: -26.1% (inactive) and -28.5% (inactive)
[8]; [23]
  inhibition: -42.3% and -37.5%
[8]; [24]
  inhibition: -29% and -44.1%
[9]; at 0.5 µM
  inhibition: 5.04% (inactive) and -9.72% (inactive)
[9]; [25]
  inhibition: 22% and -3.16%
[9]; [26]
  inhibition: -5.11% and -14.8%
[9]; single agent, at 0.05 µM
  inhibition: 7.16% and -18.1%
[9]; single agent, at 5 µM
  inhibition: -20.2% and -4.99%

## CC(=O)OC1C(C)OC(Oc2c(-c3ccc(O)cc3)oc3cc(O)cc(O)c3c2=O)C(O)C1OC(C)=O (stereo not drawn)
[10]
  parasite load remaining: 29.8% (inactive)
  viability: 85%

## CC(C)n1c(/C=C/[C@H](O)C[C@H](O)CC(=O)O)c(-c2ccc(F)cc2)c2ccccc21
[10]
  parasite load remaining: 134% (inactive)
  viability: 92.6%

## CC(C)C[C@@H](C=O)NC(=O)[C@H](CC(C)C)NC(=O)[C@H](CC(C)C)NC(=O)OCc1ccccc1 (Cbz-Leu-Leu-Leu-aldehyde)
[11]
  fold fluorescence: 10.3 [at 105.1 µM] (inactive)

## CC(C)(C)c1nc2c3cc[nH]c(=O)c3c3cc(F)ccc3c2[nH]1
[10]
  parasite load remaining: 88% (inactive)
  viability: 127%
[1]
  liver cell % of control: 205% and 286% and 305%
  parasite % of control: 128% (inactive) and 18.5% (inactive) and 5.35% (inactive)

## O=C(Nc1cn[nH]c1-c1nc2ccc(CN3CCOCC3)cc2[nH]1)NC1CC1
[1]
  liver cell % of control: 44.3% and 46.2% and 49.7%
  parasite % of control: 0.367% (inactive) and 0.333% (inactive) and 0.278% (inactive)

## C=CC(=O)Nc1cc2c(Nc3ccc(F)c(Cl)c3)ncnc2cc1C#CC(C)(C)N1CCN(C)CC1
[1]
  liver cell % of control: 44% and 49.4% and 70.7%
  parasite % of control: 0.362% (inactive) and 1.83% (inactive) and 6.99% (inactive)

## CC(C)(C)c1cnc(CSc2cnc(NC(=O)C3CCNCC3)s2)o1
[1]
  liver cell % of control: 42.1% and 45.4% and 53.6%
  parasite % of control: 0.331% (inactive) and 0.54% (inactive) and 1.3% (active)

## Cc1[nH]c(/C=C2\C(=O)Nc3ccc(S(=O)(=O)N(C)c4cccc(Cl)c4)cc32)c(C)c1C(=O)N1CCN(C)CC1
[10]
  parasite load remaining: 38.5% (inactive)
  viability: 69.6%

## Cn1c2ccccc2c2c3c(c4c5ccccc5n(CCC#N)c4c21)CNC3=O
[10]
  parasite load remaining: 110% (inactive)
  viability: 92.8%
[11]
  fold fluorescence: 3.75 [at 132.1 µM] (inactive)

## CC(C)c1nn(-c2c(Cl)cccc2Cl)c2nc(Cc3ccc(OCCO)cc3)[nH]c(=O)c12
[10]
  parasite load remaining: 77.3% (inactive)
  viability: 79.7%

## CN(C)c1ccc(C(=O)NCCCCCCC(=O)NO)cc1
[2]; at 0.5 µM
  inhibition: 32.4% (inactive)
[2]; [12]
  inhibition: -37.9%
[2]; [13]
  inhibition: 63.6%
[2]; [14]
  inhibition: 97.6%
[3]; at 0.5 µM
  inhibition: -26.1% (inactive)
[3]; [15]
  inhibition: -83.1%
[3]; [16]
  inhibition: 6.53%
[4]; at 0.5 µM
  inhibition: 47.5% (inactive)
[4]; [17]
  inhibition: 38.6%
[4]; [18]
  inhibition: 81.5%
[5]; at 0.5 µM
  inhibition: 31% (inactive)
[5]; [19]
  inhibition: -11.2%
[5]; [20]
  inhibition: 3.19%
[6]; at 0.5 µM
  inhibition: 15.7% (inactive)
[6]; [13]
  inhibition: 37.8%
[6]; [14]
  inhibition: 95.1%
[7]; [21]
  inhibition: 88.6%
[7]; at 0.5 µM
  inhibition: 35.3% (inactive)
[7]; [22]
  inhibition: 103%
[8]; at 0.5 µM
  inhibition: 25.9% (inactive)
[8]; [23]
  inhibition: 24.7%
[8]; [24]
  inhibition: 16.4%
[9]; at 0.5 µM
  inhibition: 76.1% (inactive)
[9]; [25]
  inhibition: 71.1%
[9]; [26]
  inhibition: 78%
[9]; single agent, at 0.05 µM
  inhibition: 23%
[9]; single agent, at 5 µM
  inhibition: 91.7%

— PubChem BioAssay
